# Sm TGR block = qHTS Assay for the Inhibitors of Schistosoma Mansoni Peroxiredoxins | Schistosoma mansoni thioredoxin glutathione reductase (TGR), Q962Y6 | purified TGR, DTNB reduction, TNB absorbance 405 nm | Potency, µM (titrated, usually from 114 µM), for the others: at the highest dose activity change, negative = inhibition, most hits filed as inhibitors | actives 3% (n = 360,000); further: potency means the concentration at half of the fitted maximal effect; nearly all actives have a fitted effect of over 60% in size
#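 Kinetic colorimetric format: TGR-catalysed, NADPH-driven DTNB reduction monitored via TNB absorbance. Enzyme dispensed at 20 nM; compound exposure 15 min at room temperature before reaction start.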
# VACV mCherry inh = qHTS for Stage-Specific Inhibitors of Vaccinia Orthopoxvirus: mCherry Reporter Primary qHTS. Vaccinia virus mCherry reporter infection, fluorescence. Potency, µM (highest dose often 36.5 µM), for inactives: at the highest dose activity change, negative = inhibition, usual class: inhibitors. actives 0.63% (n = 310,000). AID 720579, 2013; calls by dose curve; tested in A549 cells; further: potency means the concentration at half of the fitted maximal effect; nearly all actives have a fitted effect of over 35% in size
# HCV inhibitor = qHTS Assay for Inhibitors of Hepatitis C Virus (HCV); Huh7.5.1 HCVcc-Cre infection, luciferase reporter, 44 h; Potency, µM (top dose mostly 41.8 µM), for inactives: at the highest dose activity change, negative = inhibition, actives largely listed as inhibitors; actives 3.4% (n = 340,000); AID 651820, 2012; further: potency means the concentration at half of the fitted maximal effect
#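 Antiviral activity was scored by luciferase reporter output from cells infected with HCVcc-Cre (~0.5 moi) in presence of compound, 44 h infection period, cells seeded 1,000/well 4 h prior.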
# FMDV antiviral = High Throughput Screening for Foot and Mouth Disease Virus Antivirals; actives 1.2% (n = 410,000); AID 1159524, 2015; Potency, µM (top dose mostly 57.9 µM), for the others: at the top dose activity change, negative = inhibition, usual class: inhibitors; FMDV antiviral cell-based qHTS; calls by dose curve; tested in HEK293T cells; further: read-out not given here; potency means the concentration at half of the fitted maximal effect; nearly all actives have a fitted effect of over 45% in size
# HCMV inh = qHTS Assay for inhibitors of the human cytomegalovirus (HCMV); activity change, negative = inhibition, % at 57.5 µM; actives 4.5% (n = 410,000); HFF cells, HCMV-luciferase reporter, 72 h; stronger effect = lower value; AID 1259415, 2018; in the data active means activity change below about -60%; inconclusive means no clear call, values can overlap the other calls; inactive means above about -39%
#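 Cell-based, HFFs, 1000 cells/well, 16 h 37C; cpds in DMSO + HCMV-luc, MOI 1 PFU/cell; 72 h 37C; OneGlo luminescence after 5 min RT; norm. to buffer vs Salinomycin 10uM.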
# Vaccinia Venus = qHTS for Stage-Specific Inhibitors of Vaccinia Orthopoxvirus: Venus Reporter Primary qHTS | AID 720580, 2013 | actives 0.46% (n = 330,000) | Vaccinia virus Venus reporter expression, fluorescence | Potency, µM (titrated, usually from 36.5 µM), inactives show at the top dose activity change, negative = inhibition, usual class: inhibitors; calls by dose curve; tested in A549 cells; further: potency means the concentration at half of the fitted maximal effect; nearly all actives have a fitted effect of over 30% in size
# Starred values were filed as active, the others as inactive; i = inactive; ? = inconclusive; · = not tested or not shown; + = active, no number; [ ] = dose if it differs, or a comment. Shown are actives, neighbours in structure and some others; about 9.3% of the full set was active somewhere. Unless noted, the call rests on the fitted dose curve; in most records, active means well fitted curve in the direction sought with a large enough effect; inconclusive means small, poorly fitted or top-dose-only effect, or another doubt; inactive means no such curve, though single readings can be large; an effect the other way counts as inactive or inconclusive. On the % scale 0 is the no-effect control and ±100 the full control effect.
SMILES,Sm TGR block,VACV mCherry inh,HCV inhibitor,FMDV antiviral,HCMV inh,Vaccinia Venus
COc1ccc(C(=O)OCC(=O)NCc2ccc3c(c2)OCO3)cc1[N+](=O)[O-],4.0%,i,-11.7%,-24.5%,-23.8,-6.2%
CCOC(=O)[C@]12Cc3cc(C)ccc3[C@H]1N(CCC(=O)OC)C(=O)c1ccccc12,·,?,·,14.1µM*,-109.7*,?
CO/N=C(/C(=O)NC1C(=O)N2C(C(=O)O)=C(CSc3nc(=O)c(O)nn3C)CSC12)c1csc(N)n1 (centres undefined),·,i,·,-5.0%,·,-7.8%
N#CC1=C(SCC(N)=O)NC2=C(C(=O)c3ccccc32)C1c1ccc(Cl)cc1 (centres undefined),?,·,-18.6%,-15.0%,-60.4*,·
O=C(N/N=C/c1sc(=O)n(Cc2ccc(Br)cc2)c1Cl)c1ccco1,44.7µM*,-17.6%,?,-20.7%,-92.1*,-21.5%
Cc1ccc2occ(CC(=O)Nc3ccc(Cl)c(C(F)(F)F)c3)c2c1,30.2%,?,·,-4.0%,-77.7*,?
CCOC(=O)C1(Cc2ccc(OC)cc2)CCN(C(=O)c2sc(C)nc2C)CC1,-14.1%,-12.9%,?,0.6%,?,?
Cc1ccc(S(=O)(=O)NCC2(c3ccccc3)CCN(C)CC2)cc1,0.2%,·,10.2%,-7.2%,74.8,·
O=C(COC(=O)/C=C/c1ccc(F)cc1)NC1CCCC1,5.3%,-21.1%,9.1%,-5.4%,-20.4,-13.9%
COc1cccc(-c2ccc(CN3C(C(C)C)C(=O)N(Cc4cn(CCC5OCCO5)nn4)CCS3(=O)=O)cc2)c1OC (centres undefined),·,-0.9%,·,-15.0%,3.0,-10.8%
O=C(N/N=C/c1cc(Br)ccc1O)C(=O)Nc1ccccc1OC(F)(F)C(F)F,3.8%,·,?,-27.7%,-105.3*,·
CCN(CC)C(=O)Cn1cc(/C=C2\C(=O)NC(=O)N(c3ccccc3F)C2=O)c2ccccc21,?,-2.9%,31.0%,25.1µM*,194.9,-14.7%
COc1ccc(CC(N)c2csc(NC(=O)Nc3cccc(C(F)(F)F)c3)n2)cc1 (centres undefined),·,?,·,-15.0%,-39.2,14.1µM*
CC(C)OP(=O)(OC(C)C)C1(NS(=O)(=O)c2ccc(Cl)cc2)C=C(Cl)C(=O)C(Cl)=C1,0.794µM*,·,13.3%,-25.7%,-24.0,·
Cc1ccccc1NC(=O)N1CCCN(c2ccc(C#N)cn2)CC1,-2.5%,-10.2%,0.8%,-19.3%,48.8,-2.7%
COc1ccc(NC(=O)/C=C/c2c(Cl)nc3ccccn23)cc1,0.4%,·,?,-3.0%,-61.8*,·
Cc1ccc(NC(=O)Cn2nnc(-c3nc(-c4ccncc4)no3)c2N)c(C)c1,4.8%,-10.0%,·,-11.5%,9.9,-15.7%
CSc1nc(SC(C)C(=O)O)c2c3c(sc2n1)COC(C)(C)C3 (centres undefined),-8.2%,-3.3%,5.5%,-20.7%,157.5,-13.5%
CCCN1CCC(=O)N([C@H](CSc2ccc(C)cc2)c2ccccc2)CC1,44.7µM*,-21.2%,-0.8%,32.0%,47.3,?
O=C(Nc1ccccc1O)c1c(O)c2c([nH]c1=O)CCCC2,·,17.8µM*,14.3%,-15.7%,92.9,?
OCCn1c(-c2ccc3c(c2)OCO3)csc1=Nc1ccccc1,-5.5%,·,?,?,?,·
CCC(=O)NC(c1cccs1)c1ccc2cccnc2c1O (centres undefined),0.4%,?,3.55µM*,4.0%,-100.8*,?
O=C(N/N=C/c1ccccc1)c1ccc2c(c1)OCO2,8.9%,·,-6.9%,-10.6%,?,·
CCCCc1c(C)nc2c(-c3ccc(OC)cc3)c(C)[nH]n2c1=O,3.1%,-13.4%,·,?,-18.1,-15.4%
OCC1CCCN(C2CCN(Cc3nc(Cc4cccc(C(F)(F)F)c4)no3)CC2)C1 (centres undefined),0.0%,-23.5%,-15.8%,-5.0%,-10.4,-0.7%

# High-throughput results (PubChem)
